# Measurements reported in PubChem BioAssay (NCATS).
# Records with an inconclusive call do not appear. Active and inactive are the calls of the source. Unless noted, the call rests on the fitted dose curve; in most records, active means well fitted inhibition curve with a large enough effect; inconclusive means small, poorly fitted or top-dose-only effect; inactive means flat fitted curve, though single readings scatter.
# How the values were obtained:
# [1] = qHTS for identification of novel therapeutic agents for treatment of microphthalmiaassociated transcription factor (MiT) renal cell carcinoma (RCC) (AID 1963991; calls by dose curve); conditions: CellTiter-Glo, 48 h; for z-score: stronger effect = lower value
# Method in brief: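 Curves over 11 concentrations were fitted to CellTiter-Glo luminescence, scaled between empty wells (0%) and DMSO (100%) viability. Cells were UOK109, UOK124 and UOK145 TFE3-fusion RCC lines at 500/well, exposed 48 hours at 37 C.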
# [2] = test system: 3D7; assay: qHTS profiling for inhibitors of Plasmodium falciparum proliferation (AID 504749); further: nearly all actives have a fitted effect of over 60% in size;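 on activity, negative = inhibition: 0% = DMSO vehicle and full inhibition = artemisinin control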; conditions: P. falciparum in erythrocytes, SYBR Green DNA, 72 h; series mostly up to 28.7 µM
# Method in brief: (§1)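 P. falciparum-infected erythrocytes (0.3% parasitemia, 2.5% hematocrit final) were exposed to compounds for 72 h at 37 C in 5% CO2, then lysed with SYBR Green buffer overnight at room temperature; parasite DNA fluorescence was normalized to artemisinin and DMSO controls.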
# [3] = test system: 7G8; assay: as above; conditions: P. falciparum in erythrocytes, SYBR Green DNA, 72 h; series mostly up to 28.7 µM
# Method in brief: as §1
# [4] = test system: AS120; assay: as above; conditions: P. falciparum in erythrocytes, SYBR Green DNA, 72 h; series mostly up to 28.7 µM
# Method in brief: as §1
# [5] = test system: ATS189; assay: as above; conditions: P. falciparum in erythrocytes, SYBR Green DNA, 72 h; series mostly up to 28.7 µM
# Method in brief: as §1
# [6] = as above; conditions: P. falciparum in erythrocytes, SYBR Green DNA, 72 h; for activity, negative = inhibition: at 28.7 µM (top of the series)
# Method in brief: as §1
# [7] = test system: AA1029; assay: as above; conditions: P. falciparum in erythrocytes, SYBR Green DNA, 72 h; series mostly up to 28.7 µM
# Method in brief: as §1
# [8] = test system: ATS95; assay: as above; conditions: P. falciparum in erythrocytes, SYBR Green DNA, 72 h; series mostly up to 28.7 µM
# Method in brief: as §1
# [9] = TFE3-RCC UOK109 viability, measured here: UOK109 Z-AUC
# [10] = TFE3-RCC viability, measured here: UOK124 Z-AUC
# [11] = TFE3-RCC viability, measured here: UOK145 Z-AUC
# Potency means the concentration at half of the fitted maximal effect.
structure (smiles),measurement,setting,value
CCCN1CCO[C@@H]2c3cc(O)ccc3OC[C@@H]21,z-score,[1]; [9],0.649
same,z-score,[1]; [10],0.425
same,z-score,[1]; [11],0.561
C[C@]12CCC(=O)C(O)=C1CC[C@@H]1[C@H]3CCC(=O)[C@@]3(C)CC[C@@H]12,Potency,[2],inactive
same,Potency,[3],inactive
same,Potency,[4],inactive
CN[C@@H]1C[C@@H](c2ccc(Cl)c(Cl)c2)c2ccccc21,Potency,[2],inactive
same,Potency,[3],10 µM (active)
same,Potency,[5],inactive
CC(=O)[O][Hg][c]1ccccc1,Potency,[6]; parasite line A,3.98 µM (active)
same,Potency,[6]; parasite line B,6.31 µM (active)
same,Potency,[2],12.6 µM (active)
same,Potency,[3],1 µM (active)
same,Potency,[7],4.47 µM (active)
same,Potency,[4],3.98 µM (active)
same,Potency,[5],11.2 µM (active)
same,Potency,[8],4.47 µM (active)
CC(C)(O)C=CC(=O)[C@](C)(O)[C@H]1[C@H](O)C[C@]2(C)[C@@H]3CC=C4[C@@H](C=C(O)C(=O)C4(C)C)[C@]3(C)C(=O)C[C@@]12C,Potency,[1]; TFE3-RCC UOK109 viability,0.0833 µM (active)
same,z-score,[1]; [9],-3.73
same,z-score,[1]; [10],-2.29
same,z-score,[1]; [11],-2.28
NC(=O)CN1CC(O)CC1=O (stereo unspecified),"activity, negative = inhibition",[6]; parasite line A,3.26% (inactive)
same,"activity, negative = inhibition",[6]; parasite line B,7.69% (inactive)
same,Potency,[2],inactive
same,Potency,[3],inactive
same,Potency,[7],inactive
same,Potency,[4],inactive
same,Potency,[5],inactive
same,Potency,[8],inactive
C[C@H]1CCCC=CC2C[C@H](O)C[C@@H]2[C@H](O)C=CC(=O)O1 (stereo partly specified),z-score,[1]; [9],-3.99
same,z-score,[1]; [10],-3.69
same,z-score,[1]; [11],-5.31
CCCN1CCC[C@H](c2cccc(O)c2)C1,"activity, negative = inhibition",[6]; parasite line A,8.52% (inactive)
same,"activity, negative = inhibition",[6]; parasite line B,-0.779% (inactive)
same,Potency,[2],inactive
same,Potency,[7],inactive
same,Potency,[4],inactive
same,Potency,[5],inactive
same,Potency,[8],inactive
CCCCCCCCCC(CC)c1ccc(S(=O)(=O)O)cc1 (stereo unspecified),"activity, negative = inhibition",[6]; parasite line A,4.98% (inactive)
same,"activity, negative = inhibition",[6]; parasite line B,0.132% (inactive)
same,Potency,[2],inactive
same,Potency,[3],inactive
same,Potency,[7],inactive
same,Potency,[4],inactive
same,Potency,[5],inactive
same,Potency,[8],inactive
CCCCCCCCCCCCCCCC[N+](C)(C)C,Potency,[6]; parasite line A,11.2 µM (active)
same,Potency,[2],8.91 µM (active)
same,Potency,[3],11.2 µM (active)
same,Potency,[4],11.2 µM (active)
O=C(O)COc1ccccc1,"activity, negative = inhibition",[6]; parasite line A,-0.911% (inactive)
same,"activity, negative = inhibition",[6]; parasite line B,7.97% (inactive)
same,Potency,[2],inactive
same,Potency,[3],inactive
same,Potency,[7],inactive
same,Potency,[4],inactive
same,Potency,[5],inactive
same,Potency,[8],inactive
C[C@@H]1O[C@@H](O[C@@H]2C=C3CC[C@@H]4[C@@H](CC[C@]5(C)[C@H](c6ccc(=O)oc6)CC[C@@]45O)[C@@]3(C)CC2)[C@H](O)[C@H](O)[C@H]1O,Potency,[1]; TFE3-RCC UOK109 viability,0.0209 µM (active)
same,z-score,[1]; [9],-3.96
same,z-score,[1]; [10],-3.13
same,z-score,[1]; [11],-3.36
Oc1ccc2c3c1O[C@H]1c4[nH]c5c(c4C[C@@]4(O)[C@@H](C2)N(CC2CC2)CC[C@]314)C[C@@]1(O)[C@H]2Cc3ccc(O)c4c3[C@@]1(CCN2CC1CC1)[C@H]5O4,z-score,[1]; [9],0.682
same,z-score,[1]; [10],0.462
same,z-score,[1]; [11],0.385
CC(C)NC(C)Cc1ccc(I)cc1 (stereo unspecified),"activity, negative = inhibition",[6]; parasite line A,11.4% (inactive)
same,"activity, negative = inhibition",[6]; parasite line B,-12.4% (inactive)
same,Potency,[2],inactive
same,Potency,[3],10 µM (active)
same,Potency,[7],inactive
same,Potency,[4],inactive
same,Potency,[5],inactive
same,Potency,[8],inactive
COc1cc2cc(c1Cl)N(C)C(=O)C[C@H](OC(=O)C(C)C)[C@]1(C)O[C@H]1[C@H](C)[C@@H]1C[C@@](O)(NC(=O)O1)[C@H](OC)C=CC=C(C)C2,z-score,[1]; [9],-2.37
same,z-score,[1]; [10],-3.1
same,z-score,[1]; [11],-1.62
CC(=O)OCC1=C(C(=O)O)N2C(=O)[C@@H](N)[C@@H]2SC1,z-score,[1]; [9],-1.76
same,z-score,[1]; [10],0.735
same,z-score,[1]; [11],1.3
same,Potency,[2],inactive
same,Potency,[3],inactive
O=[N+]([O-])c1ccc([As](=O)(O)O)cc1,Potency,[6]; parasite line A,6.31 µM (active)
same,Potency,[6]; parasite line B,6.31 µM (active)
same,Potency,[2],10 µM (active)
same,Potency,[3],3.55 µM (active)
same,Potency,[7],3.98 µM (active)
same,Potency,[4],7.94 µM (active)
same,Potency,[5],7.08 µM (active)
same,Potency,[8],11.2 µM (active)
C=CCN1CC[C@]23CCCCC2[C@H]1Cc1ccc(O)cc13 (stereo partly specified),"activity, negative = inhibition",[6]; parasite line A,18.6% (inactive)
same,"activity, negative = inhibition",[6]; parasite line B,4.44% (inactive)
same,Potency,[2],inactive
same,Potency,[3],11.2 µM (active)
same,Potency,[7],inactive
same,Potency,[4],inactive
same,Potency,[5],inactive
same,Potency,[8],inactive
C1CCC(NC2CCCCC2)CC1,"activity, negative = inhibition",[6]; parasite line A,7.71% (inactive)
same,"activity, negative = inhibition",[6]; parasite line B,9.08% (inactive)
same,Potency,[2],inactive
same,Potency,[3],inactive
same,Potency,[7],inactive
same,Potency,[4],inactive
same,Potency,[5],inactive
same,Potency,[8],inactive
COC(C)(C)CCCC(C)C/C=C/C(C)=C/C(=O)OC(C)C (stereo unspecified),Potency,[8],inactive
CC[C@@H]1[C@@H](C)O[C@@](O)([C@@H](C)[C@H](O)[C@H](C)[C@H]2OC(=O)C=CC=C[C@@H](C)[C@@H]([C@@H](C)[C@@H](O)[C@H](C)[C@@]3(O)C[C@H](O[C@H]4C[C@H](O)[C@H](O)[C@H](C)O4)[C@H](CC)[C@@H](C)O3)OC(=O)C=CC=C[C@@H]2C)C[C@H]1O[C@H]1C[C@H](O)[C@H](O)[C@H](C)O1,Potency,[1]; TFE3-RCC UOK109 viability,1.05 µM (active)
same,z-score,[1]; [9],-1.85
same,z-score,[1]; [10],-2.49
same,z-score,[1]; [11],-1.57
